Compound activity: PubChem, National Center for Advancing Translational Sciences (NCATS)
Shown is part of a subset that was picked to be rich in hits.
LMNA splice mod: qHTS Assay for Modulators of Lamin A Splicing | HeLa LMNA splicing GFP/RFP minigene ratio, 48 h | Potency, µM (highest dose often 46.1 µM), without a hit: at the highest dose ratio change, negative = inhibition, usual class: inhibitors | actives 0.01% (n = 200,000) | AID 1487, 2009; active = well fitted inhibition curve with a large enough effect in the signal ratio, with a control signal flat, not every such curve was filed as active; inconclusive = small, poorly fitted or top-dose-only effect, or effect the other way, or a change in a side signal; the % refers to the signal ratio; also: potency is read from the fitted curve at half-maximal effect; % is scaled to controls: 0 for no effect and ±100 for the full control effect
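S3 HeLa stable clones carrying a lamin A-EGFP splicing minigene plus DsRed2 were seeded at 600 cells/well in Opti-MEM with 2% FBS, pin-dosed and incubated 48 h at 37°C. Acumen cytometry (488 nm) gave the GFP/RFP total-intensity ratio.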
Menin-MLL FL inh: qHTS Assay for Inhibitors Targeting the Menin-MLL Interaction in MLL Related Leukemias: Competition With Fluorescein Labeled MLL-derived Peptide. Fluorescence polarization, fluorescein-MLL peptide displacement from menin. 290,000 tested, under 10 active. FP activity change, % at 61.4 µM; active = well fitted curve in the direction sought with a large enough effect in the polarisation, not every such curve was filed as active; inconclusive = small, poorly fitted or top-dose-only effect, or effect the other way, or a change in a side signal; inactive = no such curve, though single readings can be large or run the other way; the % refers to the polarisation; also: % of control where 0% means no effect
Menin MLL FP TR: qHTS Assay for Inhibitors Targeting the Menin-MLL Interaction in MLL Related Leukemias: Competition With Texas Red Labeled MLL-derived Mutant Peptide; O00255; actives 0.23% (n = 270,000); Potency, µM (highest dose often 61.6 µM), for inactives: at the top dose FP activity change, negative = inhibition, most hits filed as inhibitors; Menin + Texas Red MLL mutant peptide, fluorescence polarization; active = well fitted inhibition curve with a large enough effect in the polarisation, with a control signal flat, not every such curve was filed as active; inconclusive = small, poorly fitted or top-dose-only effect, or effect the other way, or a change in a side signal; inactive = no such curve, though single readings can be large or run the other way; the % refers to the polarisation; also: potency is read from the fitted curve at half-maximal effect; % of control where 0% means no effect
Target sequence (O00255 whole entry, looked up): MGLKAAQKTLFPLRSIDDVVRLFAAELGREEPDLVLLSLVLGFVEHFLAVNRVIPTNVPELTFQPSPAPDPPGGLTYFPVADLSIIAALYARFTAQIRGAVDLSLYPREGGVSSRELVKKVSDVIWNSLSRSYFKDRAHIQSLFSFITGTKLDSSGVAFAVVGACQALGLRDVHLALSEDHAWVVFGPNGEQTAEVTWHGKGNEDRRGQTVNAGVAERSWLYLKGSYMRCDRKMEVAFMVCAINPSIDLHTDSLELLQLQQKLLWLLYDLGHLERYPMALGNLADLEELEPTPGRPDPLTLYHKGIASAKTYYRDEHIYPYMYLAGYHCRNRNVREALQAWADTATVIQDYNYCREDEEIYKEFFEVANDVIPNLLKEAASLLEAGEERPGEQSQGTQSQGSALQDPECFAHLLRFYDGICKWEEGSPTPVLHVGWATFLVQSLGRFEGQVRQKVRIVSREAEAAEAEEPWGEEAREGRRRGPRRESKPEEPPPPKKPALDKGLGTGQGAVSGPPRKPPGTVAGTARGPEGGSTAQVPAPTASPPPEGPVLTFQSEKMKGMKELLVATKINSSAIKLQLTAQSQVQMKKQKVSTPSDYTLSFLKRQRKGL
CXXC DNA block: qHTS Fluorescence Polarization Assay for Inhibitors of MLL CXXC domain - DNA interaction; MLL-CXXC / FITC-HOXA9 DNA fluorescence polarization; Potency, µM (titrated, usually from 115 µM), for inactives: at the highest dose activity change, negative = inhibition, most hits filed as inhibitors; actives 0.037% (n = 290,000); Histone-lysine N-methyltransferase 2A (Homo sapiens), Q03164; AID 2662, 2010; active = well fitted inhibition curve with a large enough effect in the polarisation, with a control signal flat, not every such curve was filed as active; inconclusive = small, poorly fitted or top-dose-only effect, or effect the other way, or a change in a side signal; inactive = no such curve, though single readings can be large or run the other way; the % refers to the polarisation; also: potency is read from the fitted curve at half-maximal effect
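Fluorescence polarization: 7 uM MLL-CXXC (stock) preincubated 5 min with compounds, then 50 nM fluorescein-HOX-A9 DNA (stock) added; 30 min ambient. Buffer 50 mM Tris-HCl pH 7.5, 50 mM NaCl, 1 mM DTT, 0.05% BSA.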
MLL CXXC Fl: qHTS Fluorescence Polarization (FP) Assay for Inhibitors of MLL CXXC domain - DNA interaction: Fluorescein FP | shares compounds with CXXC DNA block | MLL CXXC-DNA binding, fluorescein FP | Potency, µM (doses to about 345 µM), inactives show top-dose activity change, negative = inhibition, actives largely listed as inhibitors | actives 70% (n = 200); also: potency is read from the fitted curve at half-maximal effect; nearly all actives have a fitted effect of over 80% in size
MLL CXXC FP-TR: qHTS Fluorescence Polarization (FP) Assay for Inhibitors of MLL CXXC domain - DNA interaction: Texas Red FP; shares compounds with CXXC DNA block; MLL CXXC-DNA binding, Texas Red fluorescence polarization; Potency, µM (highest dose often 345 µM), for inactives: at the top dose activity change, negative = inhibition, actives largely listed as inhibitors; actives 40% (n = 200); also: potency is read from the fitted curve at half-maximal effect; % is scaled to controls: 0 for no effect and ±100 for the full control effect; nearly all actives have a fitted effect of over 75% in size
MLL CXXC HTRF: qHTS Fluorescence Polarization (FP) Assay for Inhibitors of MLL CXXC domain - DNA interaction: HTRF Assay. shares compounds with CXXC DNA block. MLL CXXC-DNA binding, HTRF, biochemical. Potency, µM (highest dose often 172 µM), for the others: at the highest dose activity change, negative = inhibition, most hits filed as inhibitors. actives 30% (n = 210); also: % is scaled to controls: 0 for no effect and ±100 for the full control effect; nearly all actives have a fitted effect of over 80% in size
* hit, by the source's call; ? = inconclusive; / = not tested or not shown; ! = not confirmed by another sample; [ ] = remark or other dose. Unless noted, calls follow the shape of the dose curve; as a rule, active = well fitted inhibition curve with a large enough effect; inconclusive = small, poorly fitted or top-dose-only effect; inactive = no such curve, though single readings can be large or run the other way.

SMILES | LMNA splice mod | Menin-MLL FL inh | Menin MLL FP TR | CXXC DNA block | MLL CXXC Fl | MLL CXXC FP-TR | MLL CXXC HTRF
O=C(O)CCN1C(=O)/C(=C\c2ccncc2)SC1=S | / | 2 | 28% | 35µM* | / | / | 12%
CCCCCC(O)c1ccc([C@H]2CCC(=O)[C@@H]2CCCCCCC(=O)O)cc1 (stereo not given in full) | / | 0 | -8% | / | / | / | /
CC(C)COP(=O)(c1ccc(N(C)C)cc1)C(O)c1ccc(N(C)C)cc1 (stereo not given) | / | 2 | ? | 12% | / | / | /
CCCCc1nn2c(=O)cc(COC(=O)c3ccccc3NC(=O)C3CCCCC3)nc2s1 | -4%[46 µM] | / | / | / | / | / | /
CC(=O)N/N=C/c1cc(C(C)(C)C)cc(/C=N/NC(C)=O)c1O | ? | ? | 0% | ? | 52% | -10% | 45%
Cc1ccc(Sc2ccc(/C=C3/C(=O)NN(c4ccccc4)C3=O)o2)cc1 | / | 18 | / | ? | 8µM* | 33% | -1%
CC(=O)Nc1ccc2cc3ccc(NC(C)=O)cc3nc2c1 | / | ? | / | 40µM* | 113µM* | ? | -12%
O=C(O)CCN1C(=O)/C(=C\c2ccc(-c3nc4ccccc4s3)o2)SC1=S | -3% | ? | 28% | ? | 71µM* | 50µM* | 24µM*
C=Cc1c(C)c2cc3[nH]c(cc4nc(cc5nc(cc1[nH]2)C(C)=C5CCC(=O)O)C(CCC(=O)O)=C4C)c(C)c3C=C | ? | -2 | ? | 20µM*! | ? | 45µM* | 39µM*
CO[C@H]1COC(=O)C/C=C\[C@H](C)[C@@H](OC)COC(=O)C/C=C\[C@@H]1C | / | 1[11.7 µM] | -16%[11.7 µM] | / | / | / | /
CCOc1cc(CNC(=O)Cn2c(=O)c3cccn3c3ccc(F)cc32)cc(OCC)c1OCC | 10%[46 µM] | / | / | / | / | / | /
COC(=O)c1ccccc1NC1=C/C(=N\S(=O)(=O)c2ccc(C(=O)O)cc2)c2ccccc2C1=O | / | / | / | 16µM* | 5µM* | 142µM* | -72%
CSCC[C@H](NC(=O)[C@H](Cc1c[nH]c2ccccc12)NC(=O)CCNC(=O)OC(C)(C)C)C(=O)N[C@@H](CC(=O)O)C(=O)N[C@@H](Cc1ccccc1)C(N)=O | / | 3 | 0% | / | / | / | /
COc1ccc(-c2nc3c(c4c2C[C@H](c2ccccc2)OC4)CN(C(=O)Nc2cccc(C#N)c2)CC3)c(C)c1 | ? | 0[11.7 µM] | -10%[11.7 µM] | / | / | / | /
N#Cc1c(N)nc2c3c(sc(=N)c2c1N)NC(=O)CC3c1c(F)cccc1Cl (stereo not given) | 4% | 10 | ? | 5% | / | / | /
CO/N=C(/C(=O)N[C@@H]1C(=O)N2C(C(=O)O)=C(CSc3cnns3)CS[C@H]12)c1csc(N)n1 | / | 2 | 15% | -14% | / | / | /
CC1=C(CCC(=O)O)c2cc3nc(cc4[nH]c(cc5[nH]c(cc1n2)c(C)c5C(C)O)c(C)c4C(C)O)C(C)=C3CCC(=O)O (stereo not given) | 8% | -22 | ? | / | / | / | /
COC(=O)c1ccc2c(c1)NC(=O)CS2 | ? | -3 | 1% | 10% | / | / | /
O=C1/C(=C\c2cccnc2)CCc2ccccc21 | 7% | 5 | -5% | ? | ? | -15% | 28%
CC1=NN(c2ccccc2)C(=O)/C1=C/c1cccc(C)c1 | / | ? | ? | ? | 45µM* | ? | -27%
CN(C)CCOc1nc(-c2ccccc2)nc2c1oc1ccccc12 | ? | 3 | -11% | 35µM* | 126µM* | ? | -9%
C#CCOCCOCCOCCNc1nc(N2CCN(C(=O)[C@H](CCCCN)n3cc([C@@H](N)C(C)CC)nn3)CC2)nc(N2CCN(C(=O)[C@H](CCCCN)n3cc([C@@H](N)CO)nn3)CC2)n1 (stereo not given in full) | / | -6 | -4% | 79µM* | 5.6µM* | 4% | -1%
COC(=O)[C@@H](NC(=O)O[C@@H]1C(=O)c2ccc(OC)cc2O[C@H]1c1ccc2c(c1)OCO2)C(C)C | / | 4 | 2% | / | / | / | /
COc1ccc(N2C=C3C(=O)C(C)(OC(=O)C4CCCC4)C(=O)C=C3C=C2c2ccsc2)cc1 (stereo not given) | -12%[9.22 µM] | 7[11.7 µM] | -14%[11.7 µM] | / | / | / | /
O=C(N/N=C/c1ccncc1)c1cnccn1 | / | 4 | / | 9% | / | / | /
SMILES | LMNA splice mod | Menin-MLL FL inh | Menin MLL FP TR | CXXC DNA block | MLL CXXC Fl | MLL CXXC FP-TR | MLL CXXC HTRF
COc1ccc2c(c1OC)C(Cc1ccccc1)N1CCc3cc4c(cc3C1=C2)OCO4 (stereo not given) | / | ? | -15%[24.8 µM] | / | / | / | /
O=C(CSc1nc2ccccc2c(=O)n1Cc1ccc(F)cc1)NCc1cccs1 | 3% | 3 | 10% | 7.9µM* | 2% | 48% | 1%
O=C1C2C(c3ccccc3)CC=CC2[C@H](c2ccc(C(F)(F)F)cc2)N1Cc1ccccc1 (stereo not given in full) | / | -1 | / | ? | 22µM* | 36% | 195%
O=C1C=C(O)c2cccc3cccc1c23 | / | ? | ? | ? | 113µM* | 5% | 33%
CCc1nnc(NC(=O)CSc2nnc(-c3ccc(NS(=O)(=O)c4ccccc4)cc3)o2)s1 | 3% | 2 | 6% | ? | ? | 9% | -11%
COc1cccc(/C=C2/C(=O)NN(c3ccc(Br)cc3)C2=O)c1O | / | -1 | ? | ? | 100µM* | ? | -5%
CCSc1nnc(NC(=O)c2nc(S(=O)(=O)Cc3ccc(F)cc3)ncc2Cl)s1 | / | / | / | ? | 22µM* | 100µM* | 9.7µM*
CCc1ccc(S(=O)(=O)/N=C2\C=C(Nc3ccc(C(=O)O)cc3)C(=O)c3ccccc32)cc1 | / | -13 | ? | 13µM* | 40µM* | ? | 158%
Cc1ccc(SCC(Cc2ccccc2)N2CCN(C)CCC2=O)cc1 (stereo not given) | / | -2 | 4% | / | / | / | /
O=c1c2ccccc2nc(/C=C/c2cccc3ccccc23)n1-c1ccc(F)cc1F | -20%[46 µM] | / | / | / | / | / | /
Cc1ccsc1C=C1C(=O)c2ccccc2C1=O | 27% | 0 | ? | ? | 10µM* | -4% | 14%
COc1cc(/C=C2/C(=O)NN(c3ccc(F)cc3)C2=O)cc(Cl)c1O | / | ? | ? | -1% | / | / | /
